Measurements published in article PMC5540273 (PLoS ONE, 2017).

test system: T1, ASK1; details: concentration: 1 μM, replicates: in singlicate; n = 1
T1 construct: gene MAP3K5
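Note: KINOMEscan kinase panel screen.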

First: COC(=O)c1c(-c2ccccc2)c2cc(Br)ccc2c(=O)n1Cc1ccc(S(C)(=O)=O)cc1
Second: COC(=O)c1c(-c2ccccc2)c2cc(C)ccc2c(=O)n1Cc1ccccc1
The “%Inh” value of the first is higher: 2% for the first, 0% for the second.

Compared with `CCc1nc(-c2cccc(C)c2)c(-c2ccncc2)s1`, `Cc1cccc(-c2cc(-c3c[nH]nc3-c3ccccn3)ccn2)c1` [GW679395] is higher in “%Inh” value: 0% for the first, 5% for the second.

Compared with `COc1cc(Nc2ccnc3ccc(C(F)(F)F)cc23)cc(OC)c1OC` [GW577382], `COc1cc2nccc(Nc3cccc(Oc4ccccc4)c3)c2cc1OC.Cl` [GW284543] is lower in “%Inh” value: 6% for the first, 0% for the second.

`CN1C(=O)C(Nc2ccccc2)=C(c2ccccc2)C1=O` [SB-300079] and `CN1C(=O)C(Nc2cc(Cl)c(O)c(Cl)c2)=C(c2ccc(Cl)cc2)C1=O` [SB-404321] are the same in “%Inh” value: 0% for the first, 0% for the second.

Going from `CCC(=O)c1c(-c2ccccc2)c2cc(Cl)ccc2c(=O)n1Cc1cc(C(=O)NC2CC2)n(C)n1` to `CCCC(=O)Nc1n[nH]c2ncc(-c3cccc4ccccc34)cc12` [SB-642057], the “%Inh” value rises from 0% to 9%.

Going from `Nc1ncnc2c1ncn2-c1ccc(Cl)cc1` [AH2635] to `Nc1ncnc2c1ncn2-c1cccc(F)c1` [SKF-97560], the “%Inh” value rises from 0% to 18%.

Compared with `COc1cccc(C2=C(N(C)c3ccccc3)C(=O)NC2=O)c1` [SB-334865], `COc1ccc(-c2cc3c(C)nc(N)nc3n([C@H]3CC[C@H](OCCO)CC3)c2=O)cn1` is lower in “%Inh” value: 18% for the first, 11% for the second.
